Cycloheximide cs: affects cycloheximide protein synthesis inhibition readout, counter-screen. cell reporter, cycloheximide protein synthesis inhibition counterscreen. max response, %. hit rate 12% among 300,000. AID 2314; in the data active = max response mostly above about 13%, no sharp cut-off; inactive = mostly below about 14%; note: read at 38.3 µM for the half of the compounds with a filed dose; 0% is about no effect
Pf growth 96h: P. falciparum growth inhibition at 96 hour, primary screen for plastid delayed-death inhibitors. P. falciparum luciferase reporter growth, 96 h. Potency, µM (highest dose often 28.7 µM), inactives show top-dose activity change, negative = inhibition, usual class: inhibitors. hit rate 6.9% among 320,000. AID 504834; note: potency is the fitted concentration of half-maximal effect; % is set by controls: 0 for no effect and ±100 for the full control effect
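Delayed-death screen, second-generation endpoint: infected erythrocytes, 2% hematocrit, 0.05% parasitemia final; 96 hours at 37 C, 5% CO2; luciferase detection reagent; luminescence decrease equals reduced growth.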
HCV inh: blocks hepatitis C virus. Huh7.5.1 HCVcc-Cre infection, luciferase reporter, 44 h. Potency, µM (titrated, usually from 41.8 µM), inactives show at the top dose activity change, negative = inhibition, actives largely listed as inhibitors. hit rate 3.4% among 340,000. AID 651820; note: potency is the fitted concentration of half-maximal effect; % is set by controls: 0 for no effect and ±100 for the full control effect
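Cells (1,000/well) were plated 4 h before compound, then infected with HCVcc-Cre virus (~0.5 moi). After 44 h further culture, infection was read as luciferase luminescence following a 15 min substrate incubation at room temperature.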
Shiga inhibitor: inhibitors of Shiga toxin in Vero cells | Vero cells, Shiga toxin protein synthesis inhibition reporter | inhibition, % at 38.7 µM | hit rate 9.2% among 290,000; in the data active = inhibition mostly above about 28%, no sharp cut-off; inactive = mostly below about 43%; note: 0% is about no effect
HCMV antiviral: inhibitors of human cytomegalovirus. HFF cells, HCMV-luciferase reporter, 72 h; stronger effect = lower value. activity change, negative = inhibition, % at 57.5 µM. hit rate 4.5% among 410,000. AID 1259415; in the data active = activity change below about -60%; inconclusive = no clear call, values can overlap the other calls; inactive = above about -39%; note: % is set by controls: 0 for no effect and ±100 for the full control effect
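Screen run at 2 compound doses on HFFs infected with reporter HCMV, MOI 1 PFU/cell. Luciferase activity from cell lysates at 72 h post infection gave inhibition relative to buffer-only and Salinomycin wells.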
Pf growth 48h: P. falciparum growth inhibition at 48 hours (one generation); Potency, µM (series often up to 28.7 µM), inactives show at the highest dose activity change, negative = inhibition, actives largely listed as inhibitors; hit rate 5.9% among 310,000; P. falciparum luciferase growth in erythrocytes, 48 h; note: potency is the fitted concentration of half-maximal effect; % is set by controls: 0 for no effect and ±100 for the full control effect
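Luciferase-expressing P. falciparum in infected erythrocytes (2% hematocrit, 0.1% parasitemia final) in RPMI 1640/0.5% Albumax were exposed to compound for 48 hours at 37 C, 5% CO2; growth read as luminescence.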
* hit, by the source's call. Sampled rows, rich in hits. Any-hit rate of the full collection: about 21%. Unless noted, calls come from the whole dose curve; as a rule, active = well fitted inhibition curve with a large enough effect; inconclusive = small, poorly fitted or top-dose-only effect, or another doubt; inactive = no such curve, though single readings can be large or run the other way.

How did CCOc1ccc(-c2cc(CCCC(=O)NCCc3ccc(OCC)c(OCC)c3)no2)cc1 do in these assays?
HCMV antiviral: -39

How did Cc1cccc(Cn2c(C)nc3c(N)c(C)c(C)cc32)c1 do in these assays?
Cycloheximide cs: -3; Pf growth 96h: inconclusive; HCV inh: -18%; Shiga inhibitor: -12; HCMV antiviral: -40; Pf growth 48h: 10µM*

What do the screens show for `CCC(=NCCc1c[nH]c2ccccc12)c1c(O)n(C)c(=O)n(C)c1=O`?
Cycloheximide cs: -4; Pf growth 96h: inconclusive; HCV inh: 4.5µM*; Shiga inhibitor: -21; HCMV antiviral: -75*

What do the screens show for `CCCCCCOC(=O)CC1CC(C(C)=O)C1(C)C` (configuration not stated)?
HCV inh: 11%; HCMV antiviral: -1

How did COC(=O)c1sc(NC(=O)COc2ccccc2C)nc1C do in these assays?
Cycloheximide cs: 21*; Pf growth 96h: 262%; HCV inh: inconclusive; Shiga inhibitor: 56; HCMV antiviral: -12; Pf growth 48h: 38%

How did COC(=O)Nc1ccc(Oc2ccccc2)cc1 do in these assays?
Cycloheximide cs: 9.6*; Pf growth 96h: inconclusive; HCV inh: 3%; Shiga inhibitor: 24; HCMV antiviral: -4; Pf growth 48h: 18%

How did O=S(=O)(c1ccc(-c2ccon2)s1)N1CCN(c2ccncc2)CC1 do in these assays?
Cycloheximide cs: 0; Pf growth 96h: 5%; HCV inh: -10%; Shiga inhibitor: -18; Pf growth 48h: 1.3µM*

What do the screens show for `CN1CCN(C(=O)C[C@H]2CC[C@H]3[C@@H](COC[C@@H](O)CN3Cc3cccc(F)c3)O2)CC1`?
HCMV antiviral: 15

How did O=C(NC(=S)Nc1ccccc1Cl)C1CC1 do in these assays?
Cycloheximide cs: 45*; Pf growth 96h: inconclusive; HCV inh: inconclusive; Shiga inhibitor: 38; HCMV antiviral: 45; Pf growth 48h: 4%

Results for COc1cccc(CNC(=O)c2cc3c(C)nc4ccccc4c3o2)c1 ?
Cycloheximide cs: -7; Pf growth 96h: 302%; HCV inh: 6.3µM*; Shiga inhibitor: -6; HCMV antiviral: inconclusive

How did Cc1cccc(C)c1NC(=O)Cn1nnc(S(=O)(=O)c2ccccc2)c1N do in these assays?
HCMV antiviral: -19

What do the screens show for `O=C1NCCOC(=O)[C@H](Cc2ccc(F)cc2)CC/C=C/C[C@@H]1CC(=O)N(CCO)Cc1ccccc1`?
HCV inh: 8%; HCMV antiviral: -35

Results for O=C(CSc1ccccc1Cl)c1ccco1 ?
Cycloheximide cs: 26*; Pf growth 96h: 37%; HCV inh: -7%; Shiga inhibitor: 49; HCMV antiviral: 2; Pf growth 48h: 52%

How did Cc1ccc(C2C(C#N)=C(N)OC3=C2C(=O)CC(C)(C)C3)s1 (configuration not stated) do in these assays?
Cycloheximide cs: -2; Pf growth 96h: 43%; HCV inh: 18%; Shiga inhibitor: -4; HCMV antiviral: 0; Pf growth 48h: inconclusive

What do the screens show for `O=C(/C=C/c1ccc(Cl)cc1)N1CCC(c2nc3ccccc3o2)CC1`?
HCMV antiviral: -28

How did C=CCN1[C@@H](C)[C@@H](c2ccccc2)Oc2c(Cl)cccc2S1(=O)=O do in these assays?
HCMV antiviral: -28

Results for COc1ccc(CCNC(=O)CC2Nc3cc(C)c(C)cc3NC2=O)cc1OC (configuration not stated) ?
Cycloheximide cs: -4; HCV inh: -8%; Shiga inhibitor: -9; HCMV antiviral: 12; Pf growth 48h: 13µM*

What do the screens show for `FC(F)(F)c1cccc(N2Cc3ccccc3C2)c1`?
Cycloheximide cs: 20*; Pf growth 96h: 46%; HCV inh: 4%; Shiga inhibitor: 37*; HCMV antiviral: -1; Pf growth 48h: 13µM*

What do the screens show for `O=C(Cc1ccccc1)N1CCN(C/C=C/c2ccccc2)CC1`?
Cycloheximide cs: 1; Pf growth 96h: 3.3µM*; HCV inh: inconclusive; Shiga inhibitor: -2; HCMV antiviral: 4; Pf growth 48h: -32%

How did S=C(NCCC(c1ccccc1)c1ccccc1)Nc1cccc(Cl)c1 do in these assays?
Cycloheximide cs: 0; Pf growth 96h: -10%; HCV inh: inconclusive; Shiga inhibitor: 1; HCMV antiviral: -34; Pf growth 48h: -17%

What do the screens show for `Cc1cc[n+](CC[n+]2ccc(C)cc2)cc1`?
Pf growth 96h: 13%; HCV inh: 20%; HCMV antiviral: -21; Pf growth 48h: -7%

Results for Cc1cccc2sc(N(CCCN(C)C)C(=O)c3cc4ccccc4oc3=O)nc12 ?
Cycloheximide cs: 13; Pf growth 96h: inconclusive; HCV inh: inconclusive; Shiga inhibitor: 12; HCMV antiviral: inconclusive; Pf growth 48h: -21%

Results for O=C(NC1CCCCC1)Oc1cc2oc(=O)sc2cc1Cl ?
Cycloheximide cs: 16*; Pf growth 96h: inconclusive; HCV inh: -6%; Shiga inhibitor: 34; HCMV antiviral: -20; Pf growth 48h: 7%

How did COc1ccccc1OCC(=O)NNC(=O)C1CCN(c2ncnc3sc(C)c(C)c23)CC1 do in these assays?
Pf growth 96h: 20%; HCV inh: 11µM*; HCMV antiviral: -29; Pf growth 48h: inconclusive

How did CCOc1ccc(CCNC(=O)COC(=O)C2CC2)cc1OCC do in these assays?
Pf growth 96h: -11%; HCV inh: 5%; HCMV antiviral: -19; Pf growth 48h: -2%

What do the screens show for `C(=C/c1ccccc1)/CN1CCN(C(c2ccccc2)c2ccccc2)CC1`?
Pf growth 96h: 7.2µM*; Pf growth 48h: inconclusive

How did Cc1nc(Nc2ccc3c(c2)OCCO3)c2oc3ccccc3c2n1 do in these assays?
Cycloheximide cs: 26*; Pf growth 96h: 16%; HCV inh: inconclusive; Shiga inhibitor: 83*; HCMV antiviral: 0; Pf growth 48h: 12%

Results for CCC(=O)Nc1ccc(C(=O)NNC(=O)Cc2ccccc2)cc1 ?
Cycloheximide cs: -2; Pf growth 96h: -3%; HCV inh: 24%; Shiga inhibitor: -6; HCMV antiviral: 27; Pf growth 48h: 14%

How did CN(CCc1ccccc1)C1CCCN(S(=O)(=O)CC(F)(F)F)C1 (configuration not stated) do in these assays?
Cycloheximide cs: 1; Pf growth 96h: 10µM*; HCV inh: 1%; Shiga inhibitor: -5; HCMV antiviral: -17; Pf growth 48h: -8%

How did COc1cc2c(C(=O)N3CCN(C)CC3)c(C)n(C)c2cc1Br do in these assays?
Cycloheximide cs: 0; Pf growth 96h: inactive; HCV inh: -16%; Shiga inhibitor: -7; HCMV antiviral: 3; Pf growth 48h: 97%

How did CCOc1cc(CN2CCCC(C(=O)c3cccc(C(F)(F)F)c3)C2)ccc1O (configuration not stated) do in these assays?
Cycloheximide cs: 8; Pf growth 96h: 8%; HCV inh: -27%; Shiga inhibitor: -8; HCMV antiviral: -22; Pf growth 48h: 5.2µM*
